Screening results (PubChem)
ALOX12 inh = inhibitors of human 12S-lipoxygenase ALOX12. P18054. purified 12hLO, xylenol orange hydroperoxide absorbance. Potency, µM (doses to about 108 µM), for the others: at the highest dose activity change, negative = inhibition, usual class: inhibitors. 580,000 tested, 1.1% active. AID 1671190; also: potency is read from the fitted curve at half-maximal effect
Target sequence (P18054 whole entry, looked up): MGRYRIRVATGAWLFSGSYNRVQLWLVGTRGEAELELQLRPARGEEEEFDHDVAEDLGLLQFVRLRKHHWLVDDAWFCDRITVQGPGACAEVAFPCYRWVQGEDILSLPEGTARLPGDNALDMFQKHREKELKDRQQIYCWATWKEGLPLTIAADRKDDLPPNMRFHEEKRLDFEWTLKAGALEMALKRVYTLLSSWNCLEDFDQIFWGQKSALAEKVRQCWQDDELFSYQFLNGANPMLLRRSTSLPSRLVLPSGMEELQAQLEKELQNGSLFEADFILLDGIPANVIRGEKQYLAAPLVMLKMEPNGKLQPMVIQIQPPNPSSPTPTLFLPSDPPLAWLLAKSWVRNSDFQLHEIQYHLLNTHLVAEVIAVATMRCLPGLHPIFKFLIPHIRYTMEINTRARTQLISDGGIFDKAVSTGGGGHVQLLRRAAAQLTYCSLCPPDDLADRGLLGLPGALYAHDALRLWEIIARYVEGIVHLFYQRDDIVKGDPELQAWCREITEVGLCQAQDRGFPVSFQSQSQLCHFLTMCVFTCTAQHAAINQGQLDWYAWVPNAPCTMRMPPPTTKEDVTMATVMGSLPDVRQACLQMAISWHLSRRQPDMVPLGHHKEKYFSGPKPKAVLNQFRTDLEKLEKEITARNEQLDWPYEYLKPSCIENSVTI
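Hydroperoxide product was detected by ferrous iron/xylenol orange as the 573 to 405 nm absorbance ratio. Arachidonic acid at 40 uM (final) was turned over for 30 min at room temperature by 150 nM human 12hLO, pH 7.0 Hepes buffer, after 15 min compound preincubation.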
TDP1 cell CPT = DT40-hTDP1 cell growth loss with CPT; chicken DT40 Tdp1-/-;hTDP1 cells + 20 nM CPT, ATP luminescence, 48 h; Potency, µM (top dose mostly 46.2 µM), inactives show at the highest dose activity change, negative = growth inhibition, actives largely listed as inhibitors; 420,000 tested, 12% active; AID 686979; also: potency is read from the fitted curve at half-maximal effect; nearly all actives have a fitted effect of over 55% in size
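Cell growth measured by CellTiter-Glo luminescence after a minimum 48 h, 37 C compound exposure with 20 nM CPT in Tdp1-knockout DT40 cells stably expressing hTDP1, seeded 400/well; qHTS titration format.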
HT1080NT lethal = kills 2HG-producing HT-1080-NT fibrosarcoma cells; AID 686970; HT-1080-NT fibrosarcoma viability, CellTiter-Glo ATP luminescence, 48 h; Potency, µM (highest dose often 46.1 µM), for inactives: at the highest dose activity, negative = less viability, actives largely listed as cytotoxic; 360,000 tested, 1.6% active;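 also: NT is the 2HG producing partner of a matched IDH1 knockdown line; potency is read from the fitted curve at half-maximal effect; 0% = DMSO-treated cells and -100% = media-only wells without cells; nearly all actives have a fitted effect of over 55% in size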
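Viability by CellTiter-Glo luminescence after 48 h compound exposure at 37C of HT-1080-NT cells (750/well, RPMI, 5% FBS). % activity scaled between DMSO wells and medium-only wells, then curve-fitted and categorized by curve class.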
DT40 TDP1 no CPT = qHTS for Inhibitors of human tyrosyl-DNA phosphodiesterase 1 (TDP1): qHTS in cells in absence of CPT; DT40 Tdp1-/- hTDP1 cells, no CPT, ATP luminescence, 48 h; 420,000 tested, 15% active; Potency, µM (series often up to 46.2 µM), for the others: top-dose activity change, negative = growth inhibition, usual class: inhibitors; also: potency is read from the fitted curve at half-maximal effect; nearly all actives have a fitted effect of over 55% in size
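Camptothecin absent (DMSO only). Human TDP1-complemented DT40 knockout cells, 400 cells/well, 37 °C for minimum 48 hr; ATP measured via CellTiter-Glo, 30 min dark incubation, luminescence.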
HT1080 IDH1KD tx = toxicity to HT-1080 IDH1 knockdown cells (counter line); HT-1080 IDH1 knockdown viability, ATP luminescence, 48 h; Potency, µM (titrated, usually from 46.1 µM), inactives show top-dose activity, negative = toxicity, usual class: cytotoxic; 360,000 tested, 2% active;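 also: potency is read from the fitted curve at half-maximal effect; 0% = DMSO wells and -100% = cell-free medium wells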
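After a 2 h attachment period, IDH1KD HT-1080 cells took pin-transferred compound for 48 h at 37 °C; ATP-based luminescence after 10 min room-temperature reagent incubation reported viability.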
IL-1B inflam inh = inhibitors of inflammasome signaling (IL-1 beta secretion); THP-1 LPS/ATP IL-1B secretion, AlphaLISA, 16 h; stronger effect = lower value; activity change, % at 57.5 µM; 360,000 tested, 4.7% active; AID 743279; in the data active = activity change below about -50%; inconclusive = mostly about -30% to -49%
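Secreted IL-1B measured by AlphaLISA bead assay after 16 h compound exposure of THP-1 cells; compounds (final up to 57.5 uM) added 1 h before LPS (250 ng/mL) and ATP (1.25 mM) stimulation; lower signal means less secretion.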
Numbers without * were called inactive; ? = inconclusive; / = no result given; [ ] = remark or other dose. Many of the other results were omitted from the sample, so hits are more common in it than they were. Unless noted, calls follow the shape of the dose curve; as a rule, active = well fitted curve in the direction sought with a large enough effect; inconclusive = small, poorly fitted or top-dose-only effect, or another doubt; inactive = no such curve, though single readings can be large; an effect the other way counts as inactive or inconclusive. Unless noted, % is scaled to controls: 0 for no effect and ±100 for the full control effect.

SMILES | ALOX12 inh | TDP1 cell CPT | HT1080NT lethal | DT40 TDP1 no CPT | HT1080 IDH1KD tx | IL-1B inflam inh
CCOC(=O)C1=C(C)Nc2[nH]c(=O)[nH]c(=O)c2C1c1cccs1 (stereo not drawn) | -36% | 8% | 0% | -2% | 4% | 15
CC(=O)NCCNC(=O)c1cc2ccc(F)cc2nc1C | 0% | / | / | / | / | /
NN/C(=C\[N+](=O)[O-])Nc1ccccc1 | -16% | ? | -2% | 21µM* | 2% | 14
CCn1c(COc2ccc(C)cc2)nc2ccccc21 | 1% | ? | -7% | ? | -19% | -76*
COc1cc(C)nc(N2CCCC(C(=O)Nc3cccc(Cl)c3C)C2)n1 (stereo not drawn) | 0% | 23µM* | 9% | ? | 5% | 16
COCCCNC(=O)CSCc1nc(-c2ccccc2C)oc1C | 9% | / | / | / | / | /
COc1ccc(C(=O)N2CCCC(CN3CCOCC3)CC2)cc1 (stereo not drawn) | 26% | / | / | / | / | /
COc1ccccc1NC(=O)Cc1nnc(SCC(=O)NC2CCCC2)n1C | -1% | -2% | 17% | 3% | 4% | 20
Cc1nc2n(c1C(=O)Nc1cc(-c3ccc(F)cc3)[nH]n1)CCC(Nc1ccc(F)cc1)C2 (stereo not drawn) | 41% | / | / | / | / | /
O=C(Cc1cccc(Cl)c1)N1CCC2(CC1)COc1ccccc1[S+](=O)([O-])N2 | 4%[6.33 µM] | / | / | / | / | /
CC1=NN(C(=O)CSCc2ccccc2)C(O)(c2ccccc2)C1 (stereo not drawn) | -11% | -25% | 15% | -1% | -2% | 9
CCOC(=O)c1c(C)oc2nc(C)nc(NCc3ccccc3OCC)c12 | -31% | ? | / | ? | / | /
NC(=O)c1ccc(NC(=O)Cn2ccc3c(Cl)cccc32)cc1 | -46% | / | / | / | / | /
CCCc1nc2c(Cl)cc(C(F)(F)F)cn2c1Cc1ccc(OC)cc1C | 0% | 21µM* | -25% | 16µM* | -12% | 44
COc1ccc(NC(=O)CSc2nnc(C3CC3)n2-c2ccccc2)cc1 | 4% | -16% | 8% | -6% | 5% | -5
O=[N+]([O-])c1cc(S(=O)(=O)Nc2ccccc2)ccc1N/N=C/c1c(F)c(F)c(F)c(F)c1F | 0% | / | / | / | / | /
C=C1C(C(=O)Nc2cccc(SC)c2)C1C(=O)Nc1cccc(SC)c1 (stereo not drawn) | -29% | / | / | / | / | /
COc1cc2c(c(OC)c1OC)-c1c(cc3c(c1OC)OCO3)C[C@H](C)[C@@](C)(O)C2 | 5% | -16% | 16% | -19% | 14% | -17
O=C(NCc1ccc(F)c(F)c1)c1cccc2c(-c3cccnc3)coc12 | 8% | ? | -23% | ? | ? | -63*
Cc1cccc2c(Nc3ccc4c(c3)OCO4)nc(CN3CCC(N4CCCCC4)CC3)nc12 | -1% | 15µM* | / | 21µM* | / | /
O=C(/C=C/c1ccc(Cl)cc1)N(Cc1cccs1)C1CCS(=O)(=O)C1 (stereo not drawn) | ? | ? | -2% | ? | -12% | -9
CCOc1ccccc1C(=O)N1[C@@H]2CC[C@H]1CC(NC(=O)c1ccc(F)cc1)C2 (stereo partly drawn) | 5% | / | / | / | / | /
CCCn1c(-c2ccc(OC)cc2)nc2nc3ccccc3nc21 | 10% | 23µM* | -1% | 21µM* | 0% | 10
COc1ccc(-c2c(-c3cccc(C)c3)oc3ccc(-c4ccc5c(c4)OCO5)cc23)cn1 | 2% | ? | 15% | 8.2µM* | 8% | -7
O=C(NNC(=O)C1CCN(S(=O)(=O)c2ccccc2C(F)(F)F)CC1)c1ccccc1O | -3% | ? | -17% | ? | ? | 8
SMILES | ALOX12 inh | TDP1 cell CPT | HT1080NT lethal | DT40 TDP1 no CPT | HT1080 IDH1KD tx | IL-1B inflam inh
COc1cccc(NC(=O)c2cc3ccccc3o/c2=N\O)c1 | -18% | 15µM* | -25% | 13µM* | -25% | ?
NS(=O)(=O)c1ccc2c(c1)C(=NO)c1cc(S(N)(=O)=O)ccc1-2 | 17% | 57% | -1% | -9% | -4% | -5
COc1cc2c(cc1OC)C(C)N(C(=O)c1c(C)noc1C)CC2 (stereo not drawn) | 79% | ? | -25% | 13µM* | ? | 4
COc1ccc(-c2oc3ccc(-c4cc(OC)c(OC)c(OC)c4)cc3c2C(=O)c2ccc(OC)nc2)cc1 | -44% | ? | 1% | ? | 0% | -4
Cc1cccc(C(O)(C(=O)NNc2ccc3ccccc3n2)c2cccc(C)c2)c1 | -14% | 6.5µM* | ? | 6.5µM* | ? | 22
CC1(C)CC(=O)C2=C(C1)NC(=O)CC2c1ccsc1 (stereo not drawn) | 24% | / | / | / | / | /
O=C(Nc1ccncc1)Nc1cccc(Cl)c1 | ? | ? | -4% | -23% | 0% | -12
c1cc(C2CCN(Cc3nc(-c4ccc5c(c4)OCO5)no3)CC2)ccn1 | -29% | 21µM* | ? | 12µM* | ? | -26
COc1ccccc1NC(=O)CSc1nnc(C2CCCCC2)n1-c1ccccc1 | -22% | 21µM* | -21% | 12µM* | -20% | -24
Oc1ccc(N=Nc2ccccc2)o1 | 26% | 5.8µM* | 16µM* | 13µM* | 23µM* | -90*
COc1ccc(CCN2C(=O)CN(C3CCCCCC3)C(=O)C2c2ccc(OC(C)C)c(OC)c2)cc1OC (stereo not drawn) | -26% | ? | / | ? | / | /
O=C(c1ccco1)N1CCN(C(c2cccs2)c2sc3ncnn3c2O)CC1 (stereo not drawn) | -4% | 4% | 2% | 4% | 14% | 6
CCCSCCCNC(=O)c1cc2n(n1)CCCN(Cc1ccc(C)cc1)C2=O | -22% | 18µM* | / | ? | / | /
COc1ccc(C2C=C(C)Nc3nc4ccccc4n32)cc1 (stereo not drawn) | 1% | -4% | -3% | 18µM* | -6% | 21
COc1ccc(C[C@H]2COC(=O)[C@@H]2Cc2ccc(OC3OC(CO)C(O)C(O)C3O)c(OC)c2)cc1OC (stereo partly drawn) | / | ? | -9% | 21µM* | 0% | 38
Cc1ccc(-c2nc3ccccc3[nH]2)cc1NC(=O)COc1ccccc1[N+](=O)[O-] | -27% | 15µM* | / | ? | / | /
CN(C)c1ccc(/C=C/c2ccnc3ccc4ccccc4c23)cc1 | / | 0.14µM* | / | 0.13µM* | / | /
COc1ccccc1C1(CC(=O)N2CCCCC2)CCOC(C(C)C)C1 (stereo not drawn) | -8% | 23µM* | -3% | 23µM* | -2% | 3
COc1cc(-n2ccc3c(nnc4c(-c5cccc(Cl)c5)c(C)nn43)c2=O)cc(OC)c1OC | 1% | / | / | / | / | /
C[C@H](CO)N1C[C@H](C)[C@@H](CN(C)S(=O)(=O)c2ccc(Cl)cc2)Oc2ccc(NS(=O)(=O)c3ccccc3)cc2CC1=O | -15% | 10µM* | -22% | ? | ? | -27
Cc1cc(C(=O)NP(=O)(N2CCOCC2)N2CCOCC2)c(C)n1-c1ccc(Br)cc1 | -16% | -18% | 0% | -26% | 3% | 5
